# Laboratory results reported in PubChem BioAssay AID1159580 (chemical genetic matrix, 2015).
# Hit rate of the full screen: of about 5,500 compounds, about 2,000 (36%) were called active. About 18% were inconclusive and are not listed. The list shows a part of the results. Unmarked numbers belong to inactive results. Rule as the data show it: active = normalized growth mostly below about 0.91 (no sharp cut-off); inconclusive = no clear call, values can overlap the other calls; inactive = mostly above about 0.92.
# Assay: chemical genetic growth profiling, strain panel (AID 1159580);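 also: tested at 20 µM; growth read once vehicle control cultures reached saturation at 30 °C; 1 = growth at the plate median or of vehicle wells; lower values mean less growth of the strain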
# Conditions: S. cerevisiae deletion strains, growth OD
# [1] = locus YAR019C, strain CDC15, active compounds read low
# [2] = locus YBL105C, strain PKC1, active compounds read low
# [3] = locus YBR135W, strain CKS1, active compounds read low
# [4] = locus YBR136W, strain MEC1, active compounds read low
# [5] = locus YBR160W, strain CDC28, active compounds read low
# [6] = locus YDL017W, strain CDC7, active compounds read low
# [7] = locus YDL028C, strain MPS1, active compounds read low
# [8] = locus YDL101C, strain DUN1, active compounds read low
# [9] = locus YDL108W, strain KIN28, active compounds read low
# [10] = locus YDL132W, strain cdc53, active compounds read low
# [11] = locus YDL214C, strain PRR2, active compounds read low
# [12] = locus YDR052C, strain DBF4, active compounds read low
# [13] = locus YDR054C, strain cdc34, active compounds read low
# [14] = locus YDR226W, strain ADK1, active compounds read low
# [15] = locus YDR477W, strain SNF1, active compounds read low
# [16] = locus YER123W, strain YCK3, active compounds read low
# [17] = locus YER133W, strain GLC7, active compounds read low
# [18] = locus YFL009W, strain cdc4, active compounds read low
# [19] = locus YFL029C, strain CAK1, active compounds read low
# [20] = locus YFR003C, strain YPI1, active compounds read low
# [21] = locus YFR019W, strain FAB1, active compounds read low
# [22] = locus YFR028C, strain CDC14, active compounds read low
# [23] = locus YGR040W, strain KSS1, active compounds read low
# [24] = locus YGR052W, strain FMP48, active compounds read low
# [25] = locus YGR092W, strain DBF2, active compounds read low
# [26] = locus YHR030C, strain SLT2, active compounds read low
# [27] = locus YHR079C, strain IRE1, active compounds read low
# [28] = locus YHR082C, strain KSP1, active compounds read low
# [29] = locus YHR205W, strain SCH9, active compounds read low
# [30] = locus YIL147C, strain SLN1, active compounds read low
# [31] = locus YJL095W, strain BCK1, active compounds read low
# [32] = locus YJL128C, strain PBS2, active compounds read low
# [33] = locus YJL157C, strain FAR1, active compounds read low
# [34] = locus YJR016C, strain ILV3, active compounds read low
# [35] = locus YJR066W, strain TOR1 (second series), active compounds read low
# [36] = locus YJR066W, strain TOR1, active compounds read low
# [37] = locus YKL048C, strain ELM1, active compounds read low
# [38] = locus YKL067W, strain YNK1, active compounds read low
# [39] = locus YKL101W, strain HSL1, active compounds read low
# [40] = locus YKL193C, strain SDS22, active compounds read low
# [41] = locus YKL203C, strain TOR2, active compounds read low
# [42] = locus YLR113W, strain HOG1, active compounds read low
# [43] = locus YLR133W, strain CKI1, active compounds read low
# [44] = locus YLR403W, strain SFP1, active compounds read low
# [45] = locus YML070W, strain DAK1, active compounds read low
# [46] = locus YMR001C, strain CDC5, active compounds read low
# [47] = locus YMR205C, strain PFK2 (second series), active compounds read low
# [48] = locus YMR277W, strain FCP1, active compounds read low
# [49] = locus YNL006W, strain LST8, active compounds read low
# [50] = locus YNL020C, strain ARK1, active compounds read low
# [51] = locus YNL161W, strain CBK1, active compounds read low
# [52] = locus YNL183C, strain NPR1, active compounds read low
# [53] = locus YNL207W, strain RIO2, active compounds read low
# [54] = locus YNL222W, strain SSU72, active compounds read low
# [55] = locus YNL307C, strain MCK1 (second series), active compounds read low
# [56] = locus YOL078W, strain AVO1, active compounds read low
# [57] = locus YOL136C, strain PFK27, active compounds read low
# [58] = locus YOR061W, strain CKA2, active compounds read low
# [59] = locus YOR119C, strain RIO1, active compounds read low
# [60] = locus YOR231W, strain MKK1, active compounds read low
# [61] = locus YOR329C, strain SCD5, active compounds read low
# [62] = locus YPL031C, strain PHO85, active compounds read low
# [63] = locus YPL153C, strain RAD53, active compounds read low
# [64] = locus YPL204W, strain HRR25, active compounds read low
# [65] = locus YPL209C, strain IPL1, active compounds read low
# [66] = locus YPL256C, strain CLN2, active compounds read low
# [67] = locus YPR025C, strain CCL1, active compounds read low
# [68] = locus YPR106W, strain ISR1, active compounds read low
# [69] = locus YPR111W, strain DBF20, active compounds read low
# [70] = strain NNK1, active compounds read low
# [71] = strain TSCII, active compounds read low
compound,measurement,setting,value
CC(C)(C)CN/C(C#N)=C(/C#N)NCc1cccc(Cl)c1,normalized growth,[1],0.993
same,normalized growth,[2],0.991
same,normalized growth,[3],0.98
same,normalized growth,[4],0.991
same,normalized growth,[5],0.991
same,normalized growth,[6],0.994
same,normalized growth,[7],0.993
same,normalized growth,[8],0.982
same,normalized growth,[9],0.997
same,normalized growth,[10],0.987
same,normalized growth,[11],0.991
same,normalized growth,[12],0.996
same,normalized growth,[13],0.991
same,normalized growth,[14],0.973
same,normalized growth,[15],0.988
same,normalized growth,[16],0.947
same,normalized growth,[17],0.988
same,normalized growth,[18],0.988
same,normalized growth,[19],0.992
same,normalized growth,[20],0.991
same,normalized growth,[21],0.99
same,normalized growth,[22],0.983
same,normalized growth,[23],0.966
same,normalized growth,[24],0.947
same,normalized growth,[25],0.871
same,normalized growth,[26],0.977
same,normalized growth,[27],0.995
same,normalized growth,[28],1.01
same,normalized growth,[29],0.896
same,normalized growth,[30],1
same,normalized growth,[31],0.883
same,normalized growth,[32],0.95
same,normalized growth,[33],0.982
same,normalized growth,[34],0.987
same,normalized growth,[35],0.97
same,normalized growth,[36],1
same,normalized growth,[37],0.986
same,normalized growth,[38],0.977
same,normalized growth,[39],0.954
same,normalized growth,[40],0.984
same,normalized growth,[41],1.04
same,normalized growth,[42],0.915
same,normalized growth,[43],0.974
same,normalized growth,[44],0.941
same,normalized growth,[45],0.965
same,normalized growth,[46],0.995
same,normalized growth,[47],0.973
same,normalized growth,[48],0.992
same,normalized growth,[49],0.978
same,normalized growth,[50],0.974
same,normalized growth,[51],0.984
same,normalized growth,[52],0.945
same,normalized growth,[53],0.98
same,normalized growth,[54],0.984
same,normalized growth,[55],0.877
same,normalized growth,[56],0.981
same,normalized growth,[57],0.955
same,normalized growth,[58],1
same,normalized growth,[59],1.04
same,normalized growth,[60],0.931
same,normalized growth,[61],0.99
same,normalized growth,[62],0.99
same,normalized growth,[63],0.988
same,normalized growth,[64],0.967
same,normalized growth,[65],0.982
same,normalized growth,[66],1.08
same,normalized growth,[67],0.986
same,normalized growth,[68],0.989
same,normalized growth,[69],0.964
same,normalized growth,[70],0.987
same,normalized growth,[71],0.985
CS(=NC(=O)c1cccc(Cl)c1)c1ccc(OC(=O)c2ccc(Cl)cc2)cc1 (stereo not given),normalized growth,[1],0.969
same,normalized growth,[2],0.966
same,normalized growth,[3],0.97
same,normalized growth,[4],0.966
same,normalized growth,[5],0.967
same,normalized growth,[6],0.968
same,normalized growth,[7],0.964
same,normalized growth,[8],0.972
same,normalized growth,[9],0.964
same,normalized growth,[10],0.958
same,normalized growth,[11],0.958
same,normalized growth,[12],0.954
same,normalized growth,[13],0.967
same,normalized growth,[14],0.966
same,normalized growth,[15],0.972
same,normalized growth,[16],0.924
same,normalized growth,[17],0.95
same,normalized growth,[18],0.966
same,normalized growth,[19],0.966
same,normalized growth,[20],0.968
same,normalized growth,[21],0.943
same,normalized growth,[22],0.966
same,normalized growth,[23],0.96
same,normalized growth,[24],0.98
same,normalized growth,[25],0.981
same,normalized growth,[26],1.08
same,normalized growth,[27],1.1
same,normalized growth,[28],1.06
same,normalized growth,[29],1
same,normalized growth,[30],0.958
same,normalized growth,[31],0.946
same,normalized growth,[32],0.944
same,normalized growth,[33],0.949
same,normalized growth,[34],0.969
same,normalized growth,[35],0.983
same,normalized growth,[36],1.05
same,normalized growth,[37],0.945
same,normalized growth,[38],0.949
same,normalized growth,[39],0.935
same,normalized growth,[40],0.964
same,normalized growth,[41],1.02
same,normalized growth,[42],0.876
same,normalized growth,[43],0.952
same,normalized growth,[44],1
same,normalized growth,[45],0.94
same,normalized growth,[46],0.964
same,normalized growth,[47],0.934
same,normalized growth,[48],0.968
same,normalized growth,[49],0.979
same,normalized growth,[50],0.949
same,normalized growth,[51],0.971
same,normalized growth,[52],1.01
same,normalized growth,[53],0.964
same,normalized growth,[54],0.97
same,normalized growth,[55],0.982
same,normalized growth,[56],0.959
same,normalized growth,[57],0.936
same,normalized growth,[58],0.926
same,normalized growth,[59],1.01
same,normalized growth,[60],0.909
same,normalized growth,[61],0.969
same,normalized growth,[62],0.941
same,normalized growth,[63],0.968
same,normalized growth,[64],0.952
same,normalized growth,[65],0.974
same,normalized growth,[66],1.06
same,normalized growth,[67],0.968
same,normalized growth,[68],0.974
same,normalized growth,[69],0.975
same,normalized growth,[70],0.972
same,normalized growth,[71],0.965
CCOc1ccc(/C=C(\C#N)c2cccc(Cl)c2)cc1,normalized growth,"locus YAL013W, strain DEP1, active compounds read low",0.992
same,normalized growth,"locus YBR229C, strain ROT2, active compounds read low",0.995
same,normalized growth,"locus YCL061C, strain MRC1, active compounds read low",1.01
same,normalized growth,[8],1.01
same,normalized growth,"locus YDL134C, strain PPH21, active compounds read low",0.915 (active)
same,normalized growth,"locus YDR150W, strain NUM1, active compounds read low",0.975
same,normalized growth,"locus YEL061C, strain CIN8, active compounds read low",0.955
same,normalized growth,"locus YGR078C, strain PAC10, active compounds read low",0.979
same,normalized growth,[26],0.694
same,normalized growth,"locus YHR087W, strain rtc3, active compounds read low",0.97
same,normalized growth,"locus YJL187C, strain SWE1, active compounds read low",1.01
same,normalized growth,"locus YJR043C, strain POL32, active compounds read low",1
same,normalized growth,"locus YJR075W, strain HOC1, active compounds read low",0.967
same,normalized growth,"locus YLR039C, strain RIC1, active compounds read low",0.892
same,normalized growth,"locus YLR058C, strain SHM2 (second series), active compounds read low",0.982
same,normalized growth,"locus YLR085C, strain ARP6, active compounds read low",0.723 (active)
same,normalized growth,"locus YLR262C, strain YPT6, active compounds read low",0.952
same,normalized growth,"locus YML094W, strain GIM5, active compounds read low",0.927
same,normalized growth,"locus YMR219W, strain ESC1, active compounds read low",0.99
same,normalized growth,"locus YMR263W, strain SAP30, active compounds read low",0.987
same,normalized growth,"locus YMR307W, strain GAS1, active compounds read low",0.645 (active)
same,normalized growth,"locus YNL153C, strain GIM3, active compounds read low",1.01
same,normalized growth,"locus YNL298W, strain CLA4 (second series), active compounds read low",0.936
same,normalized growth,"locus YNL322C, strain KRE1, active compounds read low",0.975
same,normalized growth,"locus YNR030W, strain Alg12, active compounds read low",0.928
same,normalized growth,"locus YPL055C, strain LGE1, active compounds read low",0.95
same,normalized growth,"locus YPL241C, strain CIN2, active compounds read low",0.933
same,normalized growth,"locus YPR135W, strain CTF4, active compounds read low",0.987
